Measurements reported in PubChem BioAssay AID1159580 (chemical genetic matrix, 2015).
In all, about 5,500 compounds went through this assay and about 2,000 (36%) were called active. Not shown: some 18% with an inconclusive outcome. Cut-off read from the data, not from the text of the source: active = normalized growth mostly below about 0.91 (no sharp cut-off); inconclusive = no clear call, values can overlap the other calls; inactive = mostly above about 0.92. The list shows a part of the results.

Test: chemical genetic growth profiling, strain panel (AID 1159580);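 note: tested at 20 µM; growth read once vehicle control cultures reached saturation at 30 °C; 1 = growth at the plate median or of vehicle wells; lower values mean less growth of the strain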
Details: growth OD

Measured: normalized growth

COc1cc(O)c2c(c1)C(=O)c1cc(C)cc(O)c1C2=O
inactive: S. cerevisiae deletion strains, locus YJR075W, strain HOC1, stronger effect = lower value 1 | S. cerevisiae deletion strains, locus YKL009W, strain mrt4, stronger effect = lower value 0.921 | S. cerevisiae deletion strains, locus YKL068W, stronger effect = lower value 1.01 | S. cerevisiae deletion strains, locus YKL085W, strain MDH1 (second series), stronger effect = lower value 0.98 | S. cerevisiae deletion strains, locus YKL085W, strain MDH1, stronger effect = lower value 0.98 | S. cerevisiae deletion strains, locus YKL160W, strain elf1, stronger effect = lower value 0.997 | S. cerevisiae deletion strains, locus YKL190W, strain CNB1, stronger effect = lower value 1.02 | S. cerevisiae deletion strains, locus YKR001C, strain vps1, stronger effect = lower value 1.02 | S. cerevisiae deletion strains, locus YKR026C, strain gcn3, stronger effect = lower value 0.997 | S. cerevisiae deletion strains, locus YKR091W, strain srl3, stronger effect = lower value 0.981 | S. cerevisiae deletion strains, locus YLL001W, strain dnm1, stronger effect = lower value 0.994 | S. cerevisiae deletion strains, locus YLL026W, stronger effect = lower value 0.995 | S. cerevisiae deletion strains, locus YLL041C, strain sdh2, stronger effect = lower value 0.988 | S. cerevisiae deletion strains, locus YLR027C, strain aat2, stronger effect = lower value 0.986 | S. cerevisiae deletion strains, locus YLR039C, strain RIC1, stronger effect = lower value 0.846 | S. cerevisiae deletion strains, locus YLR058C, strain SHM2, stronger effect = lower value 1 | S. cerevisiae deletion strains, locus YLR102C, strain apc9, stronger effect = lower value 0.997 | S. cerevisiae deletion strains, locus YLR113W, strain HOG1, stronger effect = lower value 0.979 | S. cerevisiae deletion strains, locus YLR221C, strain rsa3, stronger effect = lower value 0.995 | S. cerevisiae deletion strains, locus YLR258W, strain gsy2, stronger effect = lower value 0.978 | S. cerevisiae deletion strains, locus YLR262C, strain YPT6, stronger effect = lower value 0.884 | S. cerevisiae deletion strains, locus YLR268W, strain sec22, stronger effect = lower value 0.924 | S. cerevisiae deletion strains, locus YLR320W, strain mms22, stronger effect = lower value 0.962 | S. cerevisiae deletion strains, locus YLR330W, strain CHS5, stronger effect = lower value 1.01 | S. cerevisiae deletion strains, locus YLR342W, strain FKS1 (second series), stronger effect = lower value 1.02 | S. cerevisiae deletion strains, locus YLR342W, strain FKS1, stronger effect = lower value 0.994 | S. cerevisiae deletion strains, locus YLR357W, strain rsc2, stronger effect = lower value 0.945 | S. cerevisiae deletion strains, locus YLR370C, strain arc18, stronger effect = lower value 0.986 | S. cerevisiae deletion strains, locus YLR371W, strain rom2, stronger effect = lower value 1 | S. cerevisiae deletion strains, locus YLR384C, strain iki3, stronger effect = lower value 0.977 | S. cerevisiae deletion strains, locus YLR418C, strain cdc73, stronger effect = lower value 1 | S. cerevisiae deletion strains, locus YML016C, strain PPZ1, stronger effect = lower value 1.01 | S. cerevisiae deletion strains, locus YML120C, strain ndi1, stronger effect = lower value 1 | S. cerevisiae deletion strains, locus YML124C, strain tub3, stronger effect = lower value 1 | S. cerevisiae deletion strains, locus YMR058W, strain fet3, stronger effect = lower value 1.01 | S. cerevisiae deletion strains, locus YMR078C, strain ctf18, stronger effect = lower value 0.982 | S. cerevisiae deletion strains, locus YMR125W, strain sto1, stronger effect = lower value 0.995 | S. cerevisiae deletion strains, locus YMR129W, stronger effect = lower value 0.992 | S. cerevisiae deletion strains, locus YMR205C, strain PFK2, stronger effect = lower value 0.97 | S. cerevisiae deletion strains, locus YMR223W, strain ubp8, stronger effect = lower value 0.974 | S. cerevisiae deletion strains, locus YMR231W, strain pep5, stronger effect = lower value 0.979 | S. cerevisiae deletion strains, locus YMR263W, strain SAP30, stronger effect = lower value 1.01 | S. cerevisiae deletion strains, locus YMR307W, strain GAS1, stronger effect = lower value 0.931 | S. cerevisiae deletion strains, locus YNL067W, strain RPL9B, stronger effect = lower value 0.989 | S. cerevisiae deletion strains, locus YNL071W, strain lat1, stronger effect = lower value 0.998 | S. cerevisiae deletion strains, locus YNL128W, strain TEP1, stronger effect = lower value 1.02 | S. cerevisiae deletion strains, locus YNL153C, strain GIM3, stronger effect = lower value 1 | S. cerevisiae deletion strains, locus YNL183C, strain NPR1, stronger effect = lower value 0.99 | S. cerevisiae deletion strains, locus YNL209W, strain ssb2, stronger effect = lower value 0.985 | S. cerevisiae deletion strains, locus YNL233W, strain BNI4, stronger effect = lower value 0.986 | S. cerevisiae deletion strains, locus YNL248C, strain rpa49, stronger effect = lower value 0.987 | S. cerevisiae deletion strains, locus YNL271C, strain bni1, stronger effect = lower value 0.996 | S. cerevisiae deletion strains, locus YNL298W, strain CLA4, stronger effect = lower value 0.91 | S. cerevisiae deletion strains, locus YNL322C, strain KRE1 (second series), stronger effect = lower value 0.974 | S. cerevisiae deletion strains, locus YNL322C, strain KRE1, stronger effect = lower value 1.01 | S. cerevisiae deletion strains, locus YNR049C, strain mso1, stronger effect = lower value 0.987 | S. cerevisiae deletion strains, locus YNR052C, strain pop2, stronger effect = lower value 0.992 | S. cerevisiae deletion strains, locus YOL006C, strain TOP1, stronger effect = lower value 0.775 | S. cerevisiae deletion strains, locus YOL012C, strain htz1 1.44 | S. cerevisiae deletion strains, locus YOL147C, strain pex11, stronger effect = lower value 1.02 | S. cerevisiae deletion strains, locus YOR001W, strain rrp6, stronger effect = lower value 1.01 | S. cerevisiae deletion strains, locus YOR061W, strain CKA2, stronger effect = lower value 1 | S. cerevisiae deletion strains, locus YOR070C, strain gyp1, stronger effect = lower value 0.979 | S. cerevisiae deletion strains, locus YOR080W, strain dia2, stronger effect = lower value 0.978 | S. cerevisiae deletion strains, locus YOR083W, strain WHI5, stronger effect = lower value 0.984 | S. cerevisiae deletion strains, locus YOR106W, strain vam3, stronger effect = lower value 0.991 | S. cerevisiae deletion strains, locus YOR136W, strain idh2, stronger effect = lower value 0.997 | S. cerevisiae deletion strains, locus YOR144C, strain elg1, stronger effect = lower value 1 | S. cerevisiae deletion strains, locus YOR184W, strain ser1, stronger effect = lower value 0.971 | S. cerevisiae deletion strains, locus YOR231W, strain MKK1, stronger effect = lower value 1.02 | S. cerevisiae deletion strains, locus YOR265W, strain rbl2, stronger effect = lower value 0.983 | S. cerevisiae deletion strains, locus YOR270C, strain vph1, stronger effect = lower value 0.978 | S. cerevisiae deletion strains, locus YOR290C, strain snf2, stronger effect = lower value 0.93 | S. cerevisiae deletion strains, locus YOR316C, strain cot1, stronger effect = lower value 1 | S. cerevisiae deletion strains, locus YPL051W, strain arl3, stronger effect = lower value 0.939 | S. cerevisiae deletion strains, locus YPL055C, strain LGE1, stronger effect = lower value 0.999 | S. cerevisiae deletion strains, locus YPL078C, strain atp4, stronger effect = lower value 1 | S. cerevisiae deletion strains, locus YPL106C, strain sse1, stronger effect = lower value 0.973 | S. cerevisiae deletion strains, locus YPL240C, strain hsp82, stronger effect = lower value 0.98 | S. cerevisiae deletion strains, locus YPL256C, strain CLN2, stronger effect = lower value 1.03 | S. cerevisiae deletion strains, locus YPR119W, strain clb2, stronger effect = lower value 0.984 | S. cerevisiae deletion strains, locus YPR141C, strain kar3, stronger effect = lower value 1.01 | S. cerevisiae deletion strains, locus YPR163C, strain tif3, stronger effect = lower value 0.949 | S. cerevisiae deletion strains, locus YPR167C, strain met16, stronger effect = lower value 0.999 | S. cerevisiae deletion strains, strain wtn01, stronger effect = lower value 0.995 | S. cerevisiae strains, strain wild type, stronger effect = lower value 1.01
active: S. cerevisiae deletion strains, locus YLR262C, strain YPT6 (second series), stronger effect = lower value 0.845 | S. cerevisiae deletion strains, locus YML032C, strain rad52, stronger effect = lower value 0.812 | S. cerevisiae deletion strains, locus YNL250W, strain rad50, stronger effect = lower value 0.834 | S. cerevisiae deletion strains, locus YNL307C, strain MCK1, stronger effect = lower value 0.862 | S. cerevisiae deletion strains, locus YOR069W, strain VPS5, stronger effect = lower value 1.12 [resistant]
